# Compound: C#CCNC(=O)CCSSCCC(=O)NCCc1ccc(C=O)c(C=O)c1
# Test: lysine labeling ratio R10:1 (500 µM / 50 µM probe), SILAC-ABPP in living cells; higher = lower intrinsic lysine reactivity toward the probe, active = 2 or less
# Conditions: HeLa; probe concentrations 500 vs 50 µM
# Procedure, shortened: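 Measurements came from LC-MS/MS on a TIMS-TOF Pro of mixed SILAC light and heavy HeLa lysates after click to biotin-azide, trypsin digestion, neutravidin capture, DTT release and alkylation. Before lysis, the living cells sat in PBS at room temperature with 50 µM or 500 µM of an alkyne-tagged, disulfide-linked lysine probe, and labels were swapped forward and reverse. R per lysine is the median across both swap directions of the filtered median high-probe/low-probe MS1 peptide ratio. The cap is 20.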
# UniProt Q01082, sequence (Q01082 whole entry): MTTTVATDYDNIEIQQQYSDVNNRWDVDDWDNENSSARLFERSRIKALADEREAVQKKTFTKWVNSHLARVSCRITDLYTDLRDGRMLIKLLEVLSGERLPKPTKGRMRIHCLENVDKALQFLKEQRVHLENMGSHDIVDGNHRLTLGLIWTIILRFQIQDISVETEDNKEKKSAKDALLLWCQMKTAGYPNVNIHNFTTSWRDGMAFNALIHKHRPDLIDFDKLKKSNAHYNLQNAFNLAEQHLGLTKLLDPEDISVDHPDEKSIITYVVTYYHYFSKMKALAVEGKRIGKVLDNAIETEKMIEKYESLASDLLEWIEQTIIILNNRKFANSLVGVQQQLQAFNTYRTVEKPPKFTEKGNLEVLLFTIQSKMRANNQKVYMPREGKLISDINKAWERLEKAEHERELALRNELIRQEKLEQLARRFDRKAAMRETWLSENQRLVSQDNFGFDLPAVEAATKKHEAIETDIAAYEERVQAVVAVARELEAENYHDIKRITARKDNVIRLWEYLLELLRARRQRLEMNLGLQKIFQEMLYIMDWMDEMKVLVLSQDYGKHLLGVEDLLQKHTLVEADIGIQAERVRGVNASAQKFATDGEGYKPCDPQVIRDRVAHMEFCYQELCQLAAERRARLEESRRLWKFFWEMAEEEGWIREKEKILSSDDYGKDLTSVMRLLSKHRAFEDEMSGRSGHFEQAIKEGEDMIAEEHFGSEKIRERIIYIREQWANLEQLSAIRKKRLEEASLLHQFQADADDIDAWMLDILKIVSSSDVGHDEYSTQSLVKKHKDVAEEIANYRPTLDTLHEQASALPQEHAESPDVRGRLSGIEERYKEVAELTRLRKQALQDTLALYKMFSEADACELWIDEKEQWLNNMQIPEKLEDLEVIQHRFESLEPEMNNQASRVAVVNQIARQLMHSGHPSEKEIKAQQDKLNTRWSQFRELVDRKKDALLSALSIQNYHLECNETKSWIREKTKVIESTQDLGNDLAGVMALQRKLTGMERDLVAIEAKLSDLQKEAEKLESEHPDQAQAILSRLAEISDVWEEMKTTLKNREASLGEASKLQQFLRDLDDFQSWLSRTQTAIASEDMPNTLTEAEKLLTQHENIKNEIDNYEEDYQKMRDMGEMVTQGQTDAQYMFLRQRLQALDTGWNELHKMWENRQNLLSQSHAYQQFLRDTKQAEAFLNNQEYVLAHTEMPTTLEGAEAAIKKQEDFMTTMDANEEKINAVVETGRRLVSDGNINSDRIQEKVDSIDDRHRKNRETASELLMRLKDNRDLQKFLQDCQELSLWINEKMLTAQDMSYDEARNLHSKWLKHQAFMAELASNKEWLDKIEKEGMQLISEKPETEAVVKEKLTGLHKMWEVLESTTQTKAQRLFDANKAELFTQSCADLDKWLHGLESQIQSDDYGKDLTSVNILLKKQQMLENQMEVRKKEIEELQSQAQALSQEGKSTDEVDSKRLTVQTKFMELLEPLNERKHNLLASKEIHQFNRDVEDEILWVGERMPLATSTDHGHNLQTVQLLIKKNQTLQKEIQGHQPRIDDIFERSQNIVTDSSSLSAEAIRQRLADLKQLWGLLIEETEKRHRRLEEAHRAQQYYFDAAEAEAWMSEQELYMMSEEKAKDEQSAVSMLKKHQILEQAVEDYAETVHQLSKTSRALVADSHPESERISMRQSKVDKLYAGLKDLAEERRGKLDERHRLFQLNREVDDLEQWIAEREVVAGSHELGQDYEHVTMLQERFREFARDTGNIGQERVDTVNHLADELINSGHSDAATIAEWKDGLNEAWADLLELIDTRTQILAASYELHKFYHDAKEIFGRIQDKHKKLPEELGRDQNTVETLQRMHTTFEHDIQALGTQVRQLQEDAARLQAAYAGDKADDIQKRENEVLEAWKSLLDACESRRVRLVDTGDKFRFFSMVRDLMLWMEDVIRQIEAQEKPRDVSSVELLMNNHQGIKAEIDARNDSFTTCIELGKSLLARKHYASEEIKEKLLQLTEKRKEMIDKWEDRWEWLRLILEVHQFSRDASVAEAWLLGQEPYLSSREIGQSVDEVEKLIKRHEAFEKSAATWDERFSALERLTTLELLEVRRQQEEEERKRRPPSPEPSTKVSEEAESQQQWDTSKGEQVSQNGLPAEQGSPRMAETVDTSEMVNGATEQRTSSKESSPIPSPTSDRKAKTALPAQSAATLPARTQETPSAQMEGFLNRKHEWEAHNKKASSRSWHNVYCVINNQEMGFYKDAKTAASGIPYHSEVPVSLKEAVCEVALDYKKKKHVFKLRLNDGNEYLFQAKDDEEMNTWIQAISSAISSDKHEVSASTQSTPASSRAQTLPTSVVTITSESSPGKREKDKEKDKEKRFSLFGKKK
# UniProt Q9Y6N7, sequence (Q9Y6N7 whole entry): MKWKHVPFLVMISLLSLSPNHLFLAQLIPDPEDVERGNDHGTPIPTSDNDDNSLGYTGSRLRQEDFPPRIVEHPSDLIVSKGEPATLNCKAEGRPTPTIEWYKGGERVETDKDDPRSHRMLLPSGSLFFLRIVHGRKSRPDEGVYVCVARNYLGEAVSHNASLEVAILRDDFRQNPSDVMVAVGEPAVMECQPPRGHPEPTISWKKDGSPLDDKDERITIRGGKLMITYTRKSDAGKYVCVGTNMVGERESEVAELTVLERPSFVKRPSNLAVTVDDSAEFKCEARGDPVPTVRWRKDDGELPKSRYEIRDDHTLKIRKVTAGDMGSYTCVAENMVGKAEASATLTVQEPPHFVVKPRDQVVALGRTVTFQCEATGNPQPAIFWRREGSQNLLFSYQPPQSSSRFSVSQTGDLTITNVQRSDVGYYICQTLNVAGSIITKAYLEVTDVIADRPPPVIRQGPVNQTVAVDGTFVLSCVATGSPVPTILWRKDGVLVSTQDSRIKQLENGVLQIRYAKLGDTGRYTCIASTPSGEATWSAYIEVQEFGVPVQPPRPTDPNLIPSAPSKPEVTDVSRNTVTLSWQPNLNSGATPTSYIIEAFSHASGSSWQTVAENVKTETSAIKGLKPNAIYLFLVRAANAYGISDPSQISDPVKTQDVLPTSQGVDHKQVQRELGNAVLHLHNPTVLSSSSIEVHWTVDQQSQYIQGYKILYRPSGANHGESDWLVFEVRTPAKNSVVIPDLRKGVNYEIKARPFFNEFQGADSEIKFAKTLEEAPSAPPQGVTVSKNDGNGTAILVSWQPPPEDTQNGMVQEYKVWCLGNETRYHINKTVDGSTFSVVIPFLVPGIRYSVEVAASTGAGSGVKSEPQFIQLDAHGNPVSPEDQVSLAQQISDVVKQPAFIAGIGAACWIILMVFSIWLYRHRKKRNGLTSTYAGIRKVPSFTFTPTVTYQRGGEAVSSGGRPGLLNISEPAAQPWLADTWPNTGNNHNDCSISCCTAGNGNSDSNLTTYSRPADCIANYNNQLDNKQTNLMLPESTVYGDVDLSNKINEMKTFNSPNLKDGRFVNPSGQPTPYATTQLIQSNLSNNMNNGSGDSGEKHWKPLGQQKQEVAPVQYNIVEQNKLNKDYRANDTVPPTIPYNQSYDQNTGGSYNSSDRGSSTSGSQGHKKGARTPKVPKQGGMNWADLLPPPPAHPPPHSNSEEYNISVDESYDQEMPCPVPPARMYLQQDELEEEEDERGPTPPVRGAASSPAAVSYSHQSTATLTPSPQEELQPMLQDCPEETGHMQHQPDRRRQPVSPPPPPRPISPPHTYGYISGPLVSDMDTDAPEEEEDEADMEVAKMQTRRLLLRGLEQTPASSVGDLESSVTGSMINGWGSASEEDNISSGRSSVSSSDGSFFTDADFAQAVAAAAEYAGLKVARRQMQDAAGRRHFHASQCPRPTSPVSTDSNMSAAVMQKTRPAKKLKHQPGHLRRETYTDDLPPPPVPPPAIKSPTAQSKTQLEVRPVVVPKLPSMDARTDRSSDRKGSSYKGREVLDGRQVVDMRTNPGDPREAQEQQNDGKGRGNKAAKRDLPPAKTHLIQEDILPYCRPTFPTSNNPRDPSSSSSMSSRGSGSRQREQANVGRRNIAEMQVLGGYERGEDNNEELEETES
# UniProt P09497, sequence (P09497 whole entry): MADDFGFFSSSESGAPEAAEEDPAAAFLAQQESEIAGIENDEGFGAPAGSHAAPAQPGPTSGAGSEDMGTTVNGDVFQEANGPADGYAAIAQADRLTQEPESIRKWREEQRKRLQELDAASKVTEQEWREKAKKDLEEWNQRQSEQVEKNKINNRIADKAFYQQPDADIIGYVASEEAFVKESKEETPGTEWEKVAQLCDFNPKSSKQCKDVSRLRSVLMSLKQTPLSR
# UniProt Q99500, sequence (Q99500 whole entry): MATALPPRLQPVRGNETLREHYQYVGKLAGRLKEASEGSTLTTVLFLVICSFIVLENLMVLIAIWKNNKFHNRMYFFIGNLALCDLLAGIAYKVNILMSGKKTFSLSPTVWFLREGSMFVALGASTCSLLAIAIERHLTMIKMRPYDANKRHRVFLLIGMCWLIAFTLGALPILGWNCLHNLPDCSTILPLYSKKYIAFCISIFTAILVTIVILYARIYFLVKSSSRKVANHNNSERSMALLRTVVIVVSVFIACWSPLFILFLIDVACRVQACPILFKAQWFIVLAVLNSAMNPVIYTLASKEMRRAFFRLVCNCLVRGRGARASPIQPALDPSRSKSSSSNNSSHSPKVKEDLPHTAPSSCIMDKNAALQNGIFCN
# UniProt O14745, sequence (O14745 whole entry): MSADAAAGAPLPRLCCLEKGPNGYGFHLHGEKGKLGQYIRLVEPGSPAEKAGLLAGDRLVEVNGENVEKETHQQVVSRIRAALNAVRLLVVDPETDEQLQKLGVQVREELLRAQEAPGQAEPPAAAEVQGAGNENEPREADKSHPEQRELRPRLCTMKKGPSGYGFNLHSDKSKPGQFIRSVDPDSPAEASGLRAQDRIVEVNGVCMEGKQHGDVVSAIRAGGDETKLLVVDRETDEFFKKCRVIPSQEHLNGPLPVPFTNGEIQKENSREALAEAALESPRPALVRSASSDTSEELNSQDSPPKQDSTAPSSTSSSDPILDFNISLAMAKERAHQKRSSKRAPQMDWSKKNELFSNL
row,Target,lysine labeling ratio R10:1
1,PLAUR (lysine site: K29) (UniProt Q03405),3.61 (inactive)
2,HEG1 (lysine site: K1075) (UniProt Q9ULI3),3.38 (inactive)
3,EDIL3 (lysine site: K429) (UniProt O43854),1.21 (active)
4,ROBO1 (lysine site: K237) (UniProt Q9Y6N7),3.22 (inactive)
5,UniProt P62280 (lysine site: K30),4.32 (inactive)
6,SLC9A3R1 (lysine site: K227) (UniProt O14745),3.96 (inactive)
7,ITGB5 (lysine site: K72) (UniProt P18084),2.3 (inactive)
8,PGK1 (lysine site: K30) (UniProt P00558),2.54 (inactive)
9,CD44 (lysine site: K38) (UniProt P16070),5.01 (inactive)
10,GALNT2 (lysine site: K363) (UniProt Q10471),3.95 (inactive)
11,SPTBN1 (lysine site: K1878) (UniProt Q01082),4.5 (inactive)
12,G6PD (lysine site: K497) (UniProt P11413),3.47 (inactive)
13,UniProt Q99500 (lysine site: K27),1.9 (active)
14,FAT4 (lysine site: K2570) (UniProt Q6V0I7),3.02 (inactive)
15,ROBO1 (lysine site: K516) (UniProt Q9Y6N7),4.56 (inactive)
16,SEMA3C (lysine site: K724) (UniProt Q99985),4.97 (inactive)
17,EPCAM (lysine site: K155) (UniProt P16422),2.33 (inactive)
18,CCT4 (lysine site: K395) (UniProt P50991),3.34 (inactive)
19,RALA (lysine site: K159) (UniProt P11233),0.885 (active)
20,SLC25A5 (lysine site: K23) (UniProt P05141),3.58 (inactive)

row,Target,lysine labeling ratio R10:1
1,FLNB (lysine site: K976) (UniProt O75369),1.86 (active)
2,FLNA (lysine site: K520) (UniProt P21333),2.73 (inactive)
3,EGFR (lysine site: K212) (UniProt P00533),2.63 (inactive)
4,FN1 (lysine site: K486) (UniProt P02751),2.59 (inactive)
5,CDCP1 (lysine site: K71) (UniProt Q9H5V8),2.07 (inactive)
6,UniProt P48047 (lysine site: K98),1.89 (active)
7,CLTB (lysine site: K122) (UniProt P09497),2.57 (inactive)
8,FASN (lysine site: K436) (UniProt P49327),5.67 (inactive)
9,UniProt P62899 (lysine site: K70),12.9 (inactive)
10,UniProt Q15149 (lysine site: K2309),2.6 (inactive)
11,FLNB (lysine site: K1372) (UniProt O75369),2.69 (inactive)
12,VCL (lysine site: K778) (UniProt P18206),1.11 (active)
13,DSG2 (lysine site: K561) (UniProt Q14126),6.57 (inactive)
14,UniProt P62805 (lysine site: K92),7.01 (inactive)
15,THBS1 (lysine site: K50) (UniProt P07996),4.26 (inactive)
16,TLN1 (lysine site: K149) (UniProt Q9Y490),1.5 (active)
17,UniProt Q6NZI2 (lysine site: K137),3.08 (inactive)
18,ALDOA (lysine site: K111) (UniProt P04075),4.71 (inactive)
19,HSPG2 (lysine site: K3155) (UniProt P98160),1.37 (active)
20,SPTBN1 (lysine site: K932) (UniProt Q01082),3.29 (inactive)
